A short description of experiment [1]: BET inhibitor-based combinations targeting novel dependencies in MECOM-rearranged (r) AML: SET-2 cell line (AID 2202231). Also: nearly all actives have a fitted effect of over 35% in size.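 As to viability: plate controls were DMSO treated cells for no effect and wells without cells for full effect.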 The following applies: SET-2 AML cells viability, CellTiter-Glo luminescence, 48 h; viability: hits give low values, concentration not given here. Summed up: (§1)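 Viability of cells (500 per well) is scored by luminescent CellTiter-Glo at 48 hr post-dosing. Eleven-point titrations are normalized to DMSO and empty controls and reduced to AUC values.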
(ATP-based viability assays read luminescence as a measure of living cells.)

The nature of experiment [2]: BET inhibitor-based combinations targeting novel dependencies in MECOM-rearranged (r) AML: OCI-AML3 cell line (AID 2202232). Also: nearly all actives have a fitted effect of over 35% in size. Conditions: Potency: OCI-AML3 viability. Summed up: as §1
Experiment [3] in a line: BET inhibitor-based combinations targeting novel dependencies in MECOM-rearranged (r) AML: HNT-34 cell line (AID 2202234). Also: nearly all actives have a fitted effect of over 35% in size. Summed up:
(§2)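 Using pin-tool transfer, drugs were added in 11 doses to cells (500/well), incubated 48 hr, and assessed with CellTiter-Glo. Z-AUC is a mean-centring transformation applied separately to each screened line.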

Experiment [4] in a line: BET inhibitor-based combinations targeting novel dependencies in MECOM-rearranged (r) AML: UCSD-AML1 cell line (AID 2202235). Also: nearly all actives have a fitted effect of over 40% in size. Summed up: as §2
Experiment [5] can be described thus: BET inhibitor-based combinations targeting novel dependencies in MECOM-rearranged (r) AML: AML-191 cell line (AID 2202236; also: nearly all actives have a fitted effect of over 35% in size). The method, boiled down: as §1
Experiment [6] can be described thus: BET inhibitor-based combinations targeting novel dependencies in MECOM-rearranged (r) AML: AML-194 cell line (AID 2202237; also: nearly all actives have a fitted effect of over 40% in size). Summed up: as §1
A short description of experiment [7]: BET inhibitor-based combinations targeting novel dependencies in MECOM-rearranged (r) AML: MV-4-11 cell line (AID 2202233). Also: nearly all actives have a fitted effect of over 45% in size. The method, boiled down: as §2

SMILES strings stand for the structures. Inconclusive results are not listed. A number with no mark means an inactive call. The source made the active and inactive calls. Calls follow the shape of the dose curve; as a rule, active = well fitted curve in the direction sought with a large enough effect; inconclusive = small, poorly fitted or top-dose-only effect, or another doubt; inactive = no such curve, though single readings can be large; an effect the other way counts as inactive or inconclusive.
Potency is read from the fitted curve at half-maximal effect.

Usually viability stands for a read-out of living cells in per cent, often relative to untreated cells. As to `Cc1[nH]nc2ncc(C(=O)N3CCC[C@H]3c3ccc(Cl)cc3)cc12`, in experiment [1], the viability was 105%. Besides, the Potency result in experiment [2], in experiment [3], in experiment [4], in experiment [5] and in experiment [6] was “inactive” each time.

In the case of `COc1ccc2c(c1OC)C(=O)OC2[C@H]1c2c(cc3c(c2OC)OCO3)CCN1C` (some centres not stated), the Potency in experiment [1] was 16.6 µM (active); in experiment [2], 20.9 µM (active); in experiment [7] it was 18.6 µM (active); in experiment [5] it was 13.2 µM (active); in experiment [6] it was 20.9 µM (active).

As to `O=C(Nc1cnn2ccc(N3CCC[C@@H]3c3cc(F)ccc3F)nc12)N1CC[C@H](O)C1`, the viability in experiment [1] is 98.9%. The Potency entry in experiment [2], in experiment [3] and in experiment [4] was “inactive” throughout.

With `CCCCC[C@H](O)/C=C/[C@H]1[C@H](O)CC(=O)[C@@H]1CCCCCCC(=O)O`, the viability in experiment [1] was 103%. Further, the Potency in experiment [2] is 9.34 µM (active); in experiment [3] it was 16.6 µM (active); in experiment [4], 11.8 µM (active). In addition, the Potency entry in experiment [5] and in experiment [6] was “inactive” in each case.

With `COc1cc2c(Oc3ccc4[nH]c(C)cc4c3F)ccnc2cc1OCC1(N)CC1`, the Potency in experiment [1] is 16.6 µM (active); in experiment [2] it was 7.42 µM (active); in experiment [3], 10.5 µM (active); in experiment [4] it was 9.34 µM (active); in experiment [5], 7.42 µM (active).

In the case of `Cc1c(C(=O)Nc2ccc(Oc3ccnc4[nH]cc(-c5ccccc5)c34)c(F)c2)c(=O)n(-c2ccc(F)cc2)n1C`, the viability in experiment [1] was 96.3%. Further, the Potency is 20.9 µM (active) in experiment [2], 0.0742 µM (active) in experiment [7], 0.59 µM (active) in experiment [5] and 1.66 µM (active) in experiment [6].

Turning to `CC(C)C1CCC(C(=O)N[C@H](Cc2ccccc2)C(=O)O)CC1` (some centres not stated), the viability in experiment [1] is 115%. Moreover, the Potency entry in experiment [2], in experiment [3], in experiment [4], in experiment [5] and in experiment [6] was “inactive” each time.

Turning to `CC(=O)O/N=C1\C(=O)N(Cc2cc(Cl)ccc2Cl)c2ccc(Cl)cc21`, the Potency in experiment [1] is 9.34 µM (active); in experiment [2], 13.2 µM (active); in experiment [3], 2.95 µM (active); in experiment [4], 8.33 µM (active); in experiment [5], 2.35 µM (active); in experiment [6], 2.63 µM (active).

With `C[C@H](NC(=O)c1c(N)nn2cccnc12)c1cc2cccc(C#Cc3cnn(C)c3)c2c(=O)n1-c1ccccc1`, the viability in experiment [1] is 101%. In addition, the Potency in experiment [2] was 0.0512 µM (active); in experiment [7] it was 8.11 µM (active); in experiment [5], 1.82 µM (active); in experiment [6] it was 7.23 µM (active).

Consider `COC(=O)c1ccc([C@H]2c3[nH]c4ccccc4c3C[C@H](C(=O)OC)N2C(=O)CCl)cc1`, for which the Potency in experiment [1] is 0.0934 µM (active); in experiment [2], 0.105 µM (active); in experiment [7], 0.833 µM (active); in experiment [5], 0.132 µM (active); in experiment [6] it was 0.105 µM (active).

Regarding `N#CC(c1ccnc(NCCc2cccnc2)n1)c1nc2ccccc2s1` (configuration not stated), the Potency was 18.6 µM (active) in experiment [1]; 18.6 µM (active) in experiment [2]; 14.8 µM (active) in experiment [3]; 18.6 µM (active) in experiment [4]; 16.6 µM (active) in experiment [5]; 18.6 µM (active) in experiment [6].

As to `C#CCN(C)CC1=Cc2ccccc2Oc2ccccc21`, in experiment [1], the viability is 106%. In addition, the Potency result in experiment [2], in experiment [3], in experiment [4], in experiment [5] and in experiment [6] was “inactive” each time.

Take `CC(C)n1c(=O)cc(N[C@@H](C)c2ccccc2)[nH]c1=O`: in experiment [1], the viability was 110%. Moreover, the Potency result in experiment [2] and in experiment [5] was “inactive” in each case. Besides, in experiment [7], the Potency is 14.8 µM (active).

As to `CC(C)=CCC[C@](C)(O[C@@H]1O[C@H](CO[C@@H]2O[C@H](CO)[C@@H](O)[C@H](O)[C@H]2O)[C@@H](O)[C@H](O)[C@H]1O)[C@H]1CC[C@]2(C)[C@@H]1[C@H](O)C[C@@H]1[C@@]3(C)CC[C@H](O[C@@H]4O[C@H](CO)[C@@H](O)[C@H](O)[C@H]4O[C@@H]4O[C@H](CO)[C@@H](O)[C@H](O)[C@H]4O)C(C)(C)[C@@H]3CC[C@]12C`, in experiment [1], the viability was 121%. Moreover, the Potency result in experiment [2], in experiment [3], in experiment [4], in experiment [5] and in experiment [6] was “inactive” throughout.

As for `O=C(O)/C(S)=C/c1ccc(I)cc1`, the viability in experiment [1] was 112%. For the same molecule, the Potency result in experiment [2], in experiment [3], in experiment [4], in experiment [5] and in experiment [6] was “inactive” in each case.

Take `COc1cc2c3c(n(CCCn4ccnc4)c(=O)c2cc1OC)-c1cc2c(cc1C3=O)OCO2`: the Potency in experiment [1] was 0.0372 µM (active); in experiment [2], 0.0372 µM (active); in experiment [3], 0.0263 µM (active); in experiment [4], 0.0209 µM (active); in experiment [5], 0.0332 µM (active).

As to `CC(=O)NCCCS(=O)(=O)O`, in experiment [1], the viability is 115%. Further, the Potency result in experiment [2], in experiment [3], in experiment [4], in experiment [5] and in experiment [6] was “inactive” each time.

As to `C[C@H](NC(=O)CCC(F)(F)F)C(=O)N[C@@H]1C(=O)N(CCO)c2ncccc2-c2ccccc21`, in experiment [1], the viability is 95.9%. Besides, the Potency entry in experiment [2], in experiment [3], in experiment [4], in experiment [5] and in experiment [6] was “inactive” each time.

As for `CN[C@@H]1[C@@H](O)[C@@H](O[C@@H]2[C@@H](O)[C@H](O[C@H]3O[C@H](CN)[C@@H](O)[C@H](O)[C@H]3O)[C@@H](N)C[C@H]2NC(=O)C(O)CN)OC[C@]1(C)O` (some centres not stated), the viability in experiment [1] was 116%. Further, the Potency result in experiment [2], in experiment [7] and in experiment [5] was “inactive” in each case.
